# Only some compounds are listed: those with a hit (about 4% of all), similar ones and a draw of the others.
# tim23-1 inh – growth inhibitors of tim23-1 mutant yeast, primary screen, luminescence, uHTS. S. cerevisiae tim23-1 growth, BacTiter-Glo luminescence, 24 h. 330,000 tested, 1.3% active. AID 463212, 2010. inhibition, % at 20 µM;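 active means growth inhibition of the mutant yeast at or above 50%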;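 further: temperature-sensitive mutant grown at 25 °C; plate controls were DMSO-treated mutant yeast for no effect and medium wells lacking yeast for full effect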
# TIM10 inh – growth inhibitors of isogenic TIM10 control yeast, primary screen, counter-screen for tim10-1 yeast inhibitor project, luminescence, uHTS. S. cerevisiae TIM10 strain growth, BacTiter-Glo luminescence, 24 h. inhibition, % at 10 µM. 330,000 tested, 1.4% active;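 active means inhibition of 40% or more at the single tested concentration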;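 further: wild-type TIM10 isogenic control strain grown at permissive 25 °C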
# NALP1 yeast inh – NALP1 inflammasome inhibitors in reconstituted yeast, colorimetric, S. cerevisiae, triplicate retest. S. cerevisiae NALP1/ASC/caspase-1 growth, X-gal OD620, 72 h. inhibition, % at 10 µM. 280,000 tested, 0.61% active; in the data active means inhibition mostly above about 24%, no sharp cut-off; inactive means mostly below about 32%
# NLRP3 yeast inh – NALP3 inflammasome inhibitors in reconstituted yeast, primary screen, luminescence, uHTS; Yeast reconstituted NLRP3/ASC/caspase-1, beta-gal luminescence, 24 h; inhibition, % at 10 µM; 330,000 tested, 0.39% active;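 active means inhibition of 50% or more; inactive means inhibition below 50%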;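 further: plate controls were induced DMSO wells for no effect and uninduced yeast grown without galactose for full effect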
# tim10-1 inh – growth inhibitors of tim10-1 mutant yeast, primary screen, luminescence, uHTS; 330,000 tested, 2.2% active; inhibition, % at 20 µM; AID 463190, 2010; S. cerevisiae tim10-1 ts strain growth, BacTiter-Glo, 24 h;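 active means inhibition of at least 40%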;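 further: mutant grown at 25 °C; 0% = DMSO wells with yeast and 100% = wells holding no yeast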
# tim10-1 conf – growth inhibitors of tim10-1 mutant yeast, confirmation, single concentration, luminescence, S. cerevisiae; inhibition, % at 20 µM; S. cerevisiae tim10-1 ts strain growth, BacTiter-Glo, 24 h; AID 463213, 2010; 7,400 tested, 56% active; shares compounds with tim10-1 inh;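 active means inhibition of yeast growth at or above a set limit in either of two repeat tests at 20 µM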;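 further: tim10-1 mutant grown at permissive 25 °C to find synthetic lethal compounds; 0% = DMSO yeast wells and 100% = medium wells without yeast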
# An asterisk follows results filed as active; . = not tested or not shown.
SMILES,tim23-1 inh,TIM10 inh,NALP1 yeast inh,NLRP3 yeast inh,tim10-1 inh,tim10-1 conf
CCCCN=C1NN=C(c2cc3ccccc3o2)CS1,11,33,28,3,39,.
O=C1/C(=C\c2ccc(O)cc2)SC(=S)N1/N=C/c1ccc(O)cc1,35,24,1,12,41*,39*
Nc1ccccc1C(=O)/C=C/c1ccc2c(c1)OCO2,46,32,32,25,44*,39*
CC[n+]1ccccc1/C=C/c1ccc(N(C)C)cc1,.,.,11,.,.,.
C/C(=N\NC(=O)c1nnn(-c2nonc2N)c1CN(C)c1ccccc1)c1ccccc1O,26,25,0,21,62*,3
N/C(=N\OC(=O)CSc1ccccc1)c1ccccn1,18,11,4,5,25,.
NC(=O)c1ccsc1NC(=O)COC(=O)CNC(=O)c1ccc(Cl)cc1,17,-1,.,1,4,.
COc1ccc(C(=O)O/N=C(\N)c2ccncc2)cc1OC,0,4,11,7,-12,.
Cc1cc(OCc2cc(C(=O)N(C)C(C)c3ccccn3)no2)cc(C)c1Cl (stereo not given),27,14,2,10,41*,12
Cc1cc(O)c2c(-c3ccccc3)cc(=O)oc2c1,47,31,-9,-95,32,.
CC(C)NC(=O)NC(=O)COc1ccc(Br)cc1Br,45,18,24,18,45*,24
CCOC(=O)N1CCN(C(=O)c2ccc(NC(=O)c3ccc(C)cc3)cc2)CC1,38,33,.,8,44*,18
CCC(C)Nc1ncnc2c1cnn2Cc1ccc(Cl)cc1 (stereo not given),36,7,3,15,43*,28
FC(F)(F)c1cccc(OCCN2CCN(Cc3ccccc3)CC2)c1,-223,-51,32,9,-79,.
O=[N+]([O-])c1ccc2[nH]ncc2c1,-4,-10,-1,1,-8,.
O=C1CCCN1CCC12CC3CC(CC(C3)C1)C2,34,12,14,28,41*,5
CC(C)c1c(C(=O)N/N=C/c2cccc(OCc3ccc(F)cc3)c2)nnn1-c1nonc1N,21,7,16,14,36,.
Cc1ccc(CNC(=O)COc2cc(O)c3c(c2)OC(C)(C)CC3=O)cc1,30,8,21,21,44*,3
N=c1oc2cc(O)ccc2cc1C(=O)Nc1ccc(Cl)cc1,43,25,26,-23,44*,24
COc1ccc(OCC(=O)O/N=C(\N)c2ccc(OC)cc2)cc1,13,4,28,43,4,.
N/C(=N\OC(=O)c1ccccc1Cl)c1ccccn1,9,21,7,29,23,.
CC(=O)c1cccc(NC(=O)c2sc3nc4n(c(=O)c3c2C)CCCC4)c1,18,19,9,11,52*,28*
CCOC(=O)c1sc(NC(=O)CC)nc1C,20,2,2,-14,15,.
Cc1c(CN2CCC(n3nccc3NC(=O)C3CC3)CC2)[nH]c2ccccc12,-3,11,12,13,-11,.
CC(=O)c1ccc(-c2ccc(C(=O)NCC3CCCO3)o2)cc1 (stereo not given),4,7,.,7,17,.
SMILES,tim23-1 inh,TIM10 inh,NALP1 yeast inh,NLRP3 yeast inh,tim10-1 inh,tim10-1 conf
CCOc1cc(-c2c(C#N)c(N)nc3c2CCCC3C)ccc1O (stereo not given),49,37,8,-14,46*,35*
CCOC(=O)CC(=O)CSc1nc2sc(C)cc2c(=O)n1Cc1ccco1,37,25,20,0,45*,19
CCc1cc2cc3c(cc2nc1SCC(=O)N1CCN(C(=O)c2ccco2)CC1)OCO3,33,1,13,14,21,.
CC(C)(C)OC(=O)N1CCC[C@H]1c1nnc(SCc2ccc(Cl)cc2Cl)o1,38,19,-2,20,40*,18
OCCN1CCN(CC/C=C2/c3ccccc3Sc3ccc(C(F)(F)F)cc32)CC1,13,18,.,15,51*,24
O=c1oc(Nc2cccc(F)c2)nc2ccccc12,26,21,17,2,16,.
COc1ccc(S(=O)(=O)Cc2ccc(C(=O)NC3CCC(C)CC3)o2)cc1 (stereo not given),23,12,8,4,40*,6
COc1ccccc1NC(CC(=O)c1ccccc1)C(=O)OCC(=O)c1ccc(Br)cc1 (stereo not given),40,15,-3,-10,45*,37*
COc1ccccc1NC(=O)c1ccc(NC(=O)CSc2n[nH]c(N)n2)cc1,10,4,6,0,13,.
CCC(=O)N1c2ccc(S(=O)(=O)CCC(=O)N3CCn4c3nc3ccccc34)cc2CC1C (stereo not given),6,17,14,-15,45*,29
Cc1ccc(C(=O)/C=C\C(=O)c2ccc(C)cc2)cc1,.,.,66,.,.,.
Cn1ncc(Br)c1C(=O)N/N=C/c1ccc(OS(=O)(=O)c2ccccc2)cc1,30,35,3,9,45*,25
COc1ccc(NC(=S)NC(=O)c2cncc(Br)c2)cc1,15,14,.,22,16,.
CCOc1ccc2nc(NCCCNS(=O)(=O)c3ccccc3)c(C#N)cc2c1,21,3,-5,1,42*,19
COc1cc2c(cc1Cl)/C(=C\CCN(C)C)c1ccccc1S2,17,17,40,13,40*,30
Cc1nn(-c2ccccc2)c(Cl)c1/C=N/NC(=O)OC(C)(C)C,39,-8,44,15,44*,21
CCCCc1ccc(/C=C2\C(=O)ON=C2c2ccccc2)s1,21,18,21,1,40*,29
Cc1ccccc1SCC(=O)Nc1cc(C(F)(F)F)ccc1N1CCOCC1,35,23,.,10,44*,34*
Cc1ccc(-c2ccc(CCC(=O)O)n2Cc2ccco2)cc1,3,10,-1,4,31,.
COc1ccc(Oc2nnnn2-c2ccccc2)cc1,9,16,7,10,20,.
Cc1nc2ccc(NC(=O)Cc3ccsc3)cc2s1,1,-15,-2,19,1,.
O=C(OC1CCN(c2ccc([N+](=O)[O-])cc2)CC1)c1ccccc1,10,20,3,-10,7,.
CC(=O)CCc1oc2ccc(C)cc2c1-c1ccc(C)o1,36,33,11,4,46*,58*

# Screening data from PubChem BioAssay.
